From PubChem
TRHR PAM: allosteric enhancers of human TRH receptor; P34981; TRHR cells, fluo-8 calcium fluorescence, EC20 TRH enhancement; enhancement, % at 2 µM; actives 0.66% (n = 360,000); AID 493056; in the data active means enhancement above about 30%; further: 0% is about no effect
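Enhancer read-out: after compound pinning and an initial kinetic agonist-mode read, an EC20 of TRH (10 nM final) was injected and fluo-8 calcium signal (Ex 480/Em 530) followed at 1 s/cycle for 100 cycles in TRHR-expressing cells.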
D1 PAM: enhances dopamine response at the human D1 receptor; actives 0.036% (n = 360,000); P21728; AID 504651; potentiation, % at 10 µM; HEK293 TREx D1 cells, calcium flux, dopamine EC20 potentiation; in the data active means potentiation above about 30%; further: 0% is about no effect
Target sequence (P21728 whole entry, looked up): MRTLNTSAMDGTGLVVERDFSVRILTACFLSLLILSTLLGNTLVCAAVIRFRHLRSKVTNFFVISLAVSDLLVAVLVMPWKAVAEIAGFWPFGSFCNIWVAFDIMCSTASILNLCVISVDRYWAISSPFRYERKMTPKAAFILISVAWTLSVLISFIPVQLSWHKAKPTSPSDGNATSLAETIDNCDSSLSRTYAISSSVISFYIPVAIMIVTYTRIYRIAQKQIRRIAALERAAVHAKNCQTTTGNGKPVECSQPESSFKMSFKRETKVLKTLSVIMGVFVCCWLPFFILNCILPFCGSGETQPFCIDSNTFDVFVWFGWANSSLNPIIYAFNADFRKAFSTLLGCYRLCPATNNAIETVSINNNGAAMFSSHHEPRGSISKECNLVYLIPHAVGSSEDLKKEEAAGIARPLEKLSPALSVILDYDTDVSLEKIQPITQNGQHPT
TRHR agonist: activates the human TRH receptor | P34981 | TRHR cells, calcium flux fluo-8, FDSS agonist mode | activation, % at 2 µM | actives 0.18% (n = 360,000); further: 0% is about no effect
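TRHR-expressing cells, plated overnight in medium with 10% serum, were loaded with fluo-8 calcium dye at room temperature. After a 10 s baseline, library compound was pin-added and calcium release was recorded kinetically (ex 480/em 530) as agonist response.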
D1 antag: human D1 dopamine receptor antagonism; actives 3.2% (n = 360,000); P21728; activity change, negative = inhibition, % at 10 µM; HEK293 TREx D1 cells, calcium flux, dopamine EC80; hits give low values; AID 504652; in the data active means activity change below about -30%; further: on the % scale 0 is the no-effect control and ±100 the full control effect
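Cells carrying a force-coupled, tetracycline-inducible human D1 receptor report calcium flux. Each well gets a 10 s baseline, compound with 180 s monitoring, then an EC80 dopamine stimulus with a second 180 s kinetic read.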
D1 ag: activates the human D1 dopamine receptor. P21728. HEK293 T-REx D1 cells, calcium flux, agonist mode. activation, % at 2 µM. actives 1% (n = 360,000). AID 504660; further: 0% is about no effect
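Agonism was scored from calcium flux recorded over 180 s (1 read/s) after pintool compound addition, following a 10-cycle baseline. Cells were inducible force-coupled HEK293 TREx D1, plated overnight at 30 C and loaded with no-wash calcium dye.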
* hit, by the source's call; nt = no result shown. Shown are actives, neighbours in structure and some others; about 4.6% of the full set was active somewhere. Unless noted, no stated cut-off is given here; in the data, active means activation above about 30%; inactive means the rest.

SMILES	TRHR PAM	D1 PAM	TRHR agonist	D1 antag	D1 ag
O=c1c2ccccc2nc(-c2ccco2)n1CCc1ccc(O)cc1	-4	-7	0	-41*	3
CCc1ccccc1N(C)C(=O)Cn1cnc2sc(C)c(S(=O)(=O)N3CCC(C)CC3)c2c1=O	3	1	0	-4	0
O=C(O)CSc1nnc(-c2cccc(S(=O)(=O)N3CCOCC3)c2)n1-c1cccc(Cl)c1	-3	4	0	-31*	3
CC1(c2ccc(OC(F)F)cc2)NC(=O)N(CC(=O)Nc2ccc3c(c2)OCO3)C1=O (configuration not stated)	-6	-9	8	-60*	66*
CC(C)N1C(=O)C(O)(C2COC(C)(C)CC2=O)c2ccccc21 (configuration not stated)	33*	5	0	4	1
COc1cc2cc(CNc3ccccc3)c(=O)n(CC(=O)Nc3ccccc3)c2cc1OC	-3	2	5	7	37*
CCCOc1ccc(OC(=O)c2ccc(Br)o2)cc1	5	-8	0	-43*	94*
CC(C)Oc1ccc(C(=O)NCCc2csc(-c3cccc(F)c3)n2)cc1	2	-2	0	-14	11
CCOC(=O)C1(CCOc2ccccc2)CCN(Cc2ccc3c(c2)OCCO3)CC1	8	-2	0	-43*	3
CCOC(=O)c1cc(-c2ccccc2)n(CCCC(=O)Nc2ccc(C)cc2C)c1C	2	-6	1	-17	6
COC(=O)C(=O)Nc1cccc2cccnc12	-1	1	0	2	1
COc1ccc(-c2cc(C(F)(F)F)c3c(N)c(C(=O)NCCSC)sc3n2)cc1	-2	5	23	3	31*
COc1ccc(OC)c(NC(=O)C(C)n2nc(C)c3c(C)n(-c4ccccc4)nc3c2=O)c1 (configuration not stated)	3	-1	-1	-1	3
CC(C)C(NS(=O)(=O)c1ccccc1F)C(=O)N1CCc2ccccc2C1 (configuration not stated)	-7	-9	0	-37*	0
COc1ccccc1OCc1cc(C(=O)N2CCCC(OCc3cccnc3)C2)no1 (configuration not stated)	-6	-2	-1	-36*	5
Cc1ccsc1/C=N/NC(=O)CNC(=O)c1ccccc1	-3	-2	1	-47*	0
CCOc1ccc(-n2nc3ccc(N)cc3n2)cc1	2	4	0	-4	3
CCc1ccc(-n2c(SCc3ccccc3Cl)nc3[nH]ncc3c2=O)cc1	10	4	1	9	4
CCc1ccc(CNC(=O)CCCn2ccc3cc(S(=O)(=O)N4CCCC4)ccc32)cc1	-3	-2	1	-1	6
COc1ccccc1N1CCN(C2CC(=O)N(c3ccc(F)cc3)C2=O)CC1 (configuration not stated)	-4	-1	0	16	-1
Cc1ccc(-c2nc3cccnc3s2)cc1NC(=O)C(C)C	17	1	0	27	30*
O=C(CNC(=O)C1CCCCC1)NNC(=O)c1ccc(Cl)cc1Cl	1	-7	0	5	1
N#CCCN(Cc1cccnc1)S(=O)(=O)c1ccc(S(=O)(=O)NC2CCCCC2)cc1	-7	3	0	4	1
CCOc1ccccc1C(=O)Nc1c(C(=O)Nc2ccc(F)cc2)oc2ccccc12	43*	-1	1	7	5
NS(=O)(=O)c1cccc(NS(=O)(=O)c2ccc(/C=C/C(=O)O)cc2)c1	4	1	1	-4	0
CN1CCC(N(C)C(=S)Nc2ccc(F)cc2)CC1	2	-3	0	-8	2
CC(=O)Nc1ccc(N/C(N)=N/c2nc(C)cc(C)n2)cc1	-12	-5	0	-1	1
Cc1ccc(NC(=O)Cc2ccc3c(c2)CCCC3)cc1C	1	0	0	-31*	3
Cc1ccc(C)c(NC(=O)c2ccccc2NS(=O)(=O)c2cc([N+](=O)[O-])ccc2C)c1	-8	-11	1	-50*	28
CC(=O)Nc1cccc(-c2nnc(SCC(=O)c3cc([N+](=O)[O-])ccc3Br)o2)c1	-17	-5	-1	-9	0
